Test results taken from PubChem BioAssay (NCI).
The panel holds about 79,000 compounds, 15% with a hit somewhere; the sample as a whole holds those more often. Rule as the data show it: active = growth inhibition above about 70%; inactive = the rest.

Key:
[1] = NCI Yeast Anticancer Drug Screen. Data for the rad50 strain (AID 155);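 also: 0% = growth of vehicle-only cultures of the same strain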; details: S. cerevisiae rad50 strain growth inhibition; at 50.0 µM; stronger effect = higher value
How it was run: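 Relative growth inhibition (compound vs vehicle) was measured in yeast with a defined repair-gene alteration.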

[2] = NCI Yeast Anticancer Drug Screen. Data for the mec2-1 strain (AID 157); details: S. cerevisiae mec2-1 strain, at 50.0 µM, stronger effect = higher value
How it was run: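 Mutant yeast (mec2-1) grown with compound; growth inhibition relative to vehicle control reported.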

[3] = NCI Yeast Anticancer Drug Screen. Data for the sgs1 mgt1 strain (AID 161);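 also: 0% = growth of cultures given vehicle only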; details: S. cerevisiae sgs1 mgt1 strain, at 50.0 µM, stronger effect = higher value
How it was run: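 Growth of a repair-deficient yeast mutant was monitored after compound treatment and expressed as inhibition relative to vehicle-treated cultures.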

[4] = NCI Yeast Anticancer Drug Screen. Data for the cln2 rad14 strain (AID 165);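 also: 0% = growth equal to vehicle treated cultures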; details: S. cerevisiae cln2 rad14 strain, at 50.0 µM, stronger effect = higher value
How it was run: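 Readout is yeast growth inhibition versus vehicle-treated controls, using a strain with cln2 and rad14 alterations exposed to compound.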

[5] = NCI Yeast Anticancer Drug Screen. Data for the bub3 strain (AID 167); details: S. cerevisiae bub3 mutant strain, at 50.0 µM, stronger effect = higher value
How it was run: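 Screening used yeast with an engineered genetic alteration affecting cell cycle control. Compound-exposed cultures were compared with vehicle cultures, and reduced growth was taken as inhibition.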

[6] = NCI Yeast Anticancer Drug Screen. Data for the mlh1 rad18 strain (AID 175); details: S. cerevisiae mlh1 rad18 strain growth inhibition; at 50.0 µM; stronger effect = higher value
How it was run: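 Genetically defined yeast (DNA repair-deficient) exposed to compounds; growth inhibition determined relative to vehicle.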

Measured: growth inhibition

COc1cccc(C(=O)O)c1Cc1cccc2ccccc12
inactive: [1] 1.25% | [2] -6.7% | [3] 10.3% | [4] 27.2% | [5] -0.4% | [6] 25.1%

Cc1nc2c(=O)n(C)c(=O)n(C)c2nc1CCC(=O)O
inactive: [1] -16.1% | [2] -3.9% | [3] -1.4% | [4] -52.5% | [5] 5.2% | [6] -5.6%

NC(=O)[N+](=CC(=S)Nc1ccccc1Cl)C(N)=O
inactive: [1] -43.3% | [2] -43.5% | [3] -36.7% | [4] -15.8% | [5] -33.4% | [6] 34.6%

CN(C(=O)C1(C(=O)C=[N+]=[N-])CC1)c1ccccc1
inactive: [1] -3.8% | [2] -4.4% | [3] -14.8% | [4] 1.3% | [5] -2.55% | [6] 7.3%

O=[N+]([O-])c1ccccc1Oc1ccccc1
inactive: [1] 33.6% | [2] -8.65% | [3] 5.65% | [4] 14.2% | [5] -14.7% | [6] 8%

O=C1CSC(/C(=C\c2ccc(Cl)cc2)c2nc3ccccc3[nH]2)=N1
inactive: [1] 11.3% | [2] 11.2% | [3] -4.15% | [4] 11.7% | [5] 12.2% | [6] 4.3%

CCc1cccc(OC(=O)CCl)c1
inactive: [1] 3.1% | [2] 7.5% | [3] -1.65% | [4] -24.4% | [5] -17.8% | [6] -5.1%

CCSc1[nH]c(NC(=NC(C)C)NC(=O)c2ccccc2)c(C(N)=O)c1C(N)=O
inactive: [1] 2.75% | [2] 1.35% | [3] 0.8% | [4] 9.3% | [5] -4.75% | [6] 18.6%

Cc1ccccc1NC(=O)CC(=O)NNC(Sc1ccccc1)c1cc(N=Nc2ccc(Br)cc2)ccc1O (stereo not given)
inactive: [1] 19.3% | [2] 14.1% | [3] 27.1% | [4] -3.95% | [5] 17.9% | [6] 18.9%

CN1C(=O)N(c2ccccc2)C2(CCN(CC3COc4ccccc4O3)CC2)C1=O (stereo not given)
inactive: [1] 4.05% | [2] -4.45% | [3] 21.6% | [4] 4.7% | [5] -6.9% | [6] 8.75%

CCCNc1nc2c(c(=O)n(C)c(=O)n2C)n1C
inactive: [1] -11.2% | [2] 0.1% | [3] 13.7% | [4] -29.7% | [5] 23.1% | [6] 7.9%

O=C1OC(c2ccccc2)=N/C1=C/c1c(-c2ccccc2)c(-c2ccccc2)c2n1CCC2
inactive: [1] 21.9% | [2] 9.75% | [3] 3.05% | [4] 25.5% | [5] -4.45% | [6] 18.6%

C=Cc1ccccc1NC(C(=O)O)c1ccccc1 (stereo not given)
inactive: [1] 18.8% | [2] -5.05% | [3] -0.8% | [4] 18.6% | [5] 7.2% | [6] 1.35%

CCOc1cc2c(cc1C(C)c1ccc(OCc3ccccc3)c(OC)c1)OCO2 (stereo not given)
inactive: [1] 18.8% | [2] -6.7% | [3] -5.35% | [4] 11.7% | [5] -2.05% | [6] 1.75%

O=C(OCc1ccccc1C1CSCSC1)c1cc(C(=O)OCc2ccccc2C2CSCSC2)c(C(=O)OCc2ccccc2C2CSCSC2)cc1C(=O)OCc1ccccc1C1CSCSC1
inactive: [1] 5.3% | [2] -17.7% | [3] -10.6% | [4] 1.65% | [5] 6.1% | [6] -8.8%

COc1cccc2c1c1ccc3c(c1n2C)C(=O)C=CC3=O
inactive: [1] 23.6% | [2] 22.6% | [3] 21.9% | [4] 11.2% | [5] 4.85% | [6] 20.6%

O=[N+]([O-])c1cc([N+](=O)[O-])c(C(Cl)C(Cl)c2ccccc2)cc1C(Cl)C(Cl)c1ccccc1 (stereo not given)
inactive: [1] 2.4% | [2] 2.55% | [3] -18.9% | [4] 7.65% | [5] 0.6% | [6] -20.4%

CCOC(=O)/C(CC)=N\O
inactive: [1] 8.55% | [2] -4.85% | [3] 3.75% | [4] 3.25% | [5] -4.45% | [6] 19.2%

CC(=O)OCC1OC(n2c(Br)nc3c(N)ncnc32)C2OC(C)(C)OC12 (stereo not given)
inactive: [1] 14.3% | [2] 6.2% | [3] 16.4% | [4] -2.7% | [5] 1.3% | [6] -6.55%

COC(=O)c1cc(OC)c2cccnc2c1Nc1ccccc1
inactive: [1] -7.75% | [2] 12.2% | [3] 9.25% | [4] 0.6% | [5] 11.1% | [6] -6.8%

COC(=O)CCCC(=O)NC1=C(NCc2ccccc2)C(=O)c2ccccc2C1=O
inactive: [1] 10.1% | [2] 12.3% | [3] 33.6% | [4] 13.8% | [5] 32.1% | [6] -0.35%

CCOC(=O)NC(Nc1ccc(C(=O)OCC)cc1)(C(F)(F)F)C(F)(F)F
inactive: [1] 0.25% | [2] 3.25% | [3] -15.2% | [4] -16% | [5] -13.2% | [6] 0.55%

COc1ccc2nccc(C)c2c1
inactive: [1] -13% | [2] 16.9% | [3] -0.9% | [4] -0.9% | [5] 1.5% | [6] -0.25%

Cc1c2occc2cc2c1oc(=O)c1cnccc12
inactive: [1] 0.95% | [2] -0.15% | [3] 1.85% | [4] 21.2% | [5] -4.95% | [6] 14.9%

COC(=O)C([O][Ge]([CH3])([CH3])[CH3])c1ccccc1 (stereo not given)
inactive: [1] 8.75% | [2] -15.1% | [3] -1.5% | [4] 21.2% | [5] -12.9% | [6] -12.7%

O=C1NC2(CCCCC2)N=C2C(Cl)CCCC12Cl (stereo not given)
inactive: [1] -22.1% | [2] -24.5% | [3] -0.7% | [4] 21% | [5] -1.85% | [6] -8.8%

C[C@]12CC=CC(=O)[C@@]1(C)CCC(=O)C2
inactive: [1] 3.45% | [2] 0.95% | [3] -9.05% | [4] -25.4% | [5] -4.7% | [6] 8.1%

Clc1ccc(CCn2ccc3ccccc32)c(Cl)c1
inactive: [1] -12.6% | [2] -10% | [3] 0.05% | [4] 7.2% | [5] 16.9% | [6] 4.35%

O=C(NC1CCCCC1)N(C1CCCCC1)C1CCCCC1
inactive: [1] 7.65% | [2] 9.95% | [3] -2.05% | [4] 2.85% | [5] 23.9% | [6] 1.85%

CCOC(=O)CNC(=O)C(Cc1ccccc1)NC(=O)c1ccccc1NC(=O)c1ccccc1 (stereo not given)
inactive: [1] 28.8% | [2] 20.8% | [3] 4.3% | [4] 13.3% | [5] 0.7% | [6] 22.2%

O=C1c2ccccc2C(O)(c2ccc(O)cc2)c2ccccc21
inactive: [1] -3.25% | [2] 0.1% | [3] -0.95% | [4] -0.3% | [5] 6.1% | [6] 6.2%

CS(=O)(=O)Cc1cc(-c2ccccc2)no1
inactive: [1] 15.1% | [2] 28.1% | [3] 8.7% | [4] -3.4% | [5] 7.75% | [6] 9.85%

CCCCCCCCCCCCCCCC/C(C)=C\C(=O)OC
inactive: [1] 3.8% | [2] 20.3% | [3] 22.9% | [4] -0.9% | [5] 28.9% | [6] 16.1%

COc1cc2c(cc1C1=NC(C)(C)CO1)OCO2
inactive: [1] -7.35% | [2] -18.7% | [3] -28.9% | [4] -0.6% | [5] -24.1% | [6] -49.2%

CCn1c(=O)c2[nH]c(-n3c(Cl)nc4c3c(=O)n(CC)c(=O)n4CC)nc2n(CC)c1=O
inactive: [1] 31.1% | [2] 2.8% | [3] 2.9% | [4] 14.2% | [5] -0.5% | [6] 21.4%

C=C(C)C(=O)Nc1ccc2nn(-c3ccccc3O)nc2c1
inactive: [1] -24.9% | [2] -25.4% | [3] 1.75% | [4] 8.15% | [5] -14.2% | [6] 5.3%

O=C(c1ccccc1)c1ccc(C(=O)c2ccccc2)cc1
inactive: [1] -0.35% | [2] -1.85% | [3] -19.2% | [4] -6.15% | [5] -9.35% | [6] -19.3%

COc1ccc(/C=C/C(=O)C(C)(C)C)cc1OC
inactive: [1] 25.4% | [2] 3.9% | [3] 3.6% | [4] 31.5% | [5] 27.9% | [6] 23.2%

NC1=NS(=O)(=O)Nc2nc(-c3ccccc3)c(-c3ccccc3)nc21
inactive: [1] -24.6% | [2] -10.2% | [3] 12.5% | [4] -0.85% | [5] 2.6% | [6] 7.3%

CC(=O)c1cc2cc(Br)ccc2oc1=O
inactive: [1] 13.5% | [2] 18% | [3] 16.2% | [4] 24.9% | [5] 14.4% | [6] 23.6%
